Results from PubChem BioAssay AID2158 (National Center for Advancing Translational Sciences (NCATS), 2009).
Inconclusive results are not listed. Values without a mark were called inactive. Active and inactive are the calls of the source. Calls come from the whole dose curve; as a rule, active = well fitted inhibition curve with a large enough effect; inconclusive = small, poorly fitted or top-dose-only effect; inactive = no such curve, though single readings can be large or run the other way.

Target: Cruzipain (Trypanosoma cruzi) (UniProt P25779)
Assay: Confirmation qHTS Assay for Inhibitors of Cruzain; note: nearly all actives have a fitted effect of over 40% in size;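 for activity change, negative = inhibition: plate controls were uninhibited enzyme control for no effect and buffer wells lacking enzyme for full effect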
Conditions: purified cruzain, Z-FR-AMC fluorescence, 0.01% Triton
Description: Cruzain is a cysteine protease from the tropical parasite Trypanosoma cruzi. This assay protocol is a follow-up and confirmation of related AID 1478 (qHTS Assay for Promiscuous and Specific Inhibitors of Cruzain -- with detergent). Cruzain was assayed by the use of fluorogenic coumarin-based substrate Z-FR-AMC: proteolytic cleavage releases AMC, whose fluorescence is measured at 360 nm excitation and 450 nm emission. Purified cruzain was supplied by the labs of Prof. James McKerrow and Brian Shoichet, UC San Francisco. This assay had 0.01% Triton X-100 concentration. See following references for additional details: Jadhav A, et al. J Med Chem. 2010 Jan 14;53(1):37-51. Mott BT, et al. J Med Chem. 2010 Jan 14;53(1):52-60. Assay Provider: Shoichet, Brian; University of California, San Fancisco Screening Center PI: Austin, C.P. Screening Center: NIH Chemical Genomics Center [NCGC]
Buffer: 100 mM Sodium Acetate, pH 5.5, 5 mM DTT, Triton X-100 concentration: 0.01%. Reagents/Controls: Buffer in columns 3 and 4 as negative control (no enzyme). Substrate solution: 2 uM final concentration of Z-FR-AMC (catalog number I-1160, Bachem) dispensed throughout the plate. Enzyme: 1.5 nM Cruzain final concentration in columns 1, 2, 5-48. Column 1 is neutral (100% activity). Column 2 contained titration of covalent inhibitor K11777, starting concentration 1 mM, then 1:2 dilution in duplicate). Assay Steps: Three uL of enzyme or buffer were dispensed to 1536-well Greiner black solid bottom plates. Compounds and controls (23 nL) were transferred via Kalypsys PinTool. The plates were incubated for 15 min at room temperature, and then 1 uL of substrate solution was added to start the reaction. The plates were immediately transferred to and read 4 times every 30 seconds for 2 min on ViewLux High-throughput CCD imager (Perkin-Elmer) using 360 nm excitation and 450 nm emission fluorescence protocol. The fluorescence intensity difference between the third and the first time points (time lapse of 60 seconds) was used to compute reaction progress.
Potency is the fitted concentration of half-maximal effect.

Chain of Cruzipain (Trypanosoma cruzi) (P25779 123-467 limits assumed): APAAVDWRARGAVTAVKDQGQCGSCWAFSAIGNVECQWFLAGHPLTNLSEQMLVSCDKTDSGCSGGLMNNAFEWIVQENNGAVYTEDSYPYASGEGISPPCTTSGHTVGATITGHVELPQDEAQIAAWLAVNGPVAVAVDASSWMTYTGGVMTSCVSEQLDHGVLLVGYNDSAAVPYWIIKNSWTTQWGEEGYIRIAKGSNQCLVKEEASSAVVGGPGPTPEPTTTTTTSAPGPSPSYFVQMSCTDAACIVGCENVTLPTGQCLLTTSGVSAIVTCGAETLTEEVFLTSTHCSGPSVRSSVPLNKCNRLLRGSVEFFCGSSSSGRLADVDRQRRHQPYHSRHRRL

Structure (SMILES)	Potency	activity change, negative = inhibition [%]
Cn1ncnc2c(=O)n(C)c(=O)nc1-2	2.24 µM (active)	
CC(C)OC(=O)c1c(N)n(Cc2ccco2)c2nc3ccccc3nc12		-8.08
Cc1ccc(-c2nc3c(=O)n(C)c(=O)nc-3n(C)n2)cc1	1.41 µM (active)	
Cn1nc(-c2ccccc2)nc2c(=O)n(C)c(=O)nc1-2	1.41 µM (active)	
O=C(Nc1nc(-c2ccccc2)c(-c2ccccc2)s1)c1ccc(S(=O)(=O)N(CCCl)CCCl)cc1		-8.01
NC(=O)CSc1nnc([C@@H](N)Cc2c[nH]c3ccccc23)o1	15.8 µM (active)	
CCn1nc(-c2ccccc2)nc2c(=O)n(C)c(=O)nc1-2	3.98 µM (active)	
Cc1nc2c(=O)n(C)c(=O)nc-2n(C)n1	2 µM (active)	
CCc1ccccc1NC(=O)CSc1nnc([C@@H](N)Cc2c[nH]c3ccccc23)o1		-73.4
Cc1ccc(S(=O)(=O)N[C@@H](CCCCN)C(=O)CCl)cc1	0.282 µM (active)	
N#CC(C#N)=NNc1cccc(Cl)c1	15.8 µM (active)	
